Source: PubChem (several laboratories)
S1P3 antag – S1P3 receptor antagonists, primary screen, cell-based | 170,000 tested, 0.27% active | inhibition, % at 4.98 µM | AID 485, 2006 | Sphingosine 1-phosphate receptor 3 (Homo sapiens), Q99500 | CHO S1P3 NFAT-BLA reporter, FRET fluorescence, antagonist mode;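 active = inhibition above the plate cutoff, the mean inhibition of test wells on that plate plus 3 SD, cut at about 28% in these data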;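 note: cells challenged with S1P at its EC80 of 0.8 µM; blue over green emission ratio from cleaved BLA substrate after 4 h stimulation; 0% = S1P-stimulated wells and 100% = unstimulated DMSO-only wells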
KCC2 mod – KCC2 cotransporter modulators, thallium flux, primary screen, cell-based, HEK293 KCC2, FluoZin-2 fluorescence, MLSMR; Solute carrier family 12 member 5 (Homo sapiens), Q9H2X9; KCC2 cells, thallium flux FluoZin-2 fluorescence; B-score of Tl+ flux slope (higher = more flux/activation; lower = inhibition) at 10 µM; 190,000 tested, 2.2% active;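 active = thallium flux slope and its plate-corrected score both differing from the plate sample mean at a set confidence after two filtering rounds, in either direction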;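 note: slope of fluorescence scaled to starting intensity during 10 to 20 s after thallium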
S1P4 agonist – S1P4 receptor agonists, primary screen, cell-based; Sphingosine 1-phosphate receptor 4 (Homo sapiens), O95977; activation, % at 4.98 µM; S1P4-expressing cell line, agonist reporter assay; 220,000 tested, 0.35% active; in the data active = activation above about 11%;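 note: 0% = DMSO vehicle and 100% = reference agonist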
Target sequence (O95977 whole entry, looked up): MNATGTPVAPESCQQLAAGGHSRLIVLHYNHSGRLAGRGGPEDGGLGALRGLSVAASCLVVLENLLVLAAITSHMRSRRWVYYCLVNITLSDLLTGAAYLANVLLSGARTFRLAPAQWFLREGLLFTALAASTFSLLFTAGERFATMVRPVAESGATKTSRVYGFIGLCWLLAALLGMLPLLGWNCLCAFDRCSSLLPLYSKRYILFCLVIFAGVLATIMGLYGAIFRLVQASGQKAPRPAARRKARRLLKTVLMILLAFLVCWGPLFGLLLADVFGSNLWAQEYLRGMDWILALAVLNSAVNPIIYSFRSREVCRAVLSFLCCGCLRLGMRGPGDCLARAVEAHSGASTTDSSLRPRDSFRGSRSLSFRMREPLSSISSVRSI
ROMK mod – ROMK potassium channel modulators, primary screen, cell-based, thallium flux, MLSMR library | ATP-sensitive inward rectifier potassium channel 1 (Homo sapiens), P48048 | 130,000 tested, 2% active | Tet-inducible ROMK, thallium flux fluorescence; actives lie on both sides | B-score at 10 µM;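 active = signal ratio slope over the read window, or its plate-corrected B-score, at least 3 SD from the plate mean, either direction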;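 note: B-score of the F/F0 ratio slope over 7 to 12 s after thallium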
RAM inhibit – inhibitors of the yeast RAM network, primary screen, dse1pr::URA3 reporter, 5-FOA selection | S. cerevisiae dse1pr::URA3 reporter, 5-FOA growth OD615, 2 d; analog-sensitive cbk1-as2 kinase mutant strain | inhibition, % at 50 µM | 190,000 tested, 1.8% active;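 active = inhibition above a set limit, 3 SD over mean compound inhibition, cut at about 8.4% in these data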;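 note: 0% = DMSO-only wells with no growth and 100% = 10 µM 1-NA-PP1 full growth; inhibition rescues growth on 5-FOA so higher OD means more RAM inhibition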
S1P4 antagonist – S1P4 receptor antagonists, primary screen, cell-based; Sphingosine 1-phosphate receptor 4 (Homo sapiens), O95977; S1P4-expressing cells, antagonist mode, reporter read-out; inhibition, % at 4.98 µM; 220,000 tested, 0.26% active; in the data active = inhibition above about 29%;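 note: 0% = wells stimulated with agonist and 100% = vehicle wells without agonist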
Starred values were filed as active, the others as inactive; . = no result given. Hits are enriched below; roughly 5.1% of the tested compounds scored in any of these assays.

SMILES	S1P3 antag	KCC2 mod	S1P4 agonist	ROMK mod	RAM inhibit	S1P4 antagonist
COc1ccc(NC(=O)CCC(=O)c2cccs2)cc1S(=O)(=O)Nc1ccccc1Cl	1.1	-3.29	1.0	-0.314	10.0*	-21.9
O=C(CNc1ccc2ccccc2c1)N/N=C/c1ccc(C(=O)O)cc1	-22.9	0.56	2.5	0.7	5.1	-13.9
CCOC(=O)c1sc2ncn(/N=C/c3ccc(O)c(OC)c3)c(=O)c2c1C	6.8	0.907	-1.6	-0.586	1.0	-10.1
Cc1ccc(C(=O)C(C)N2C(=O)NC(C)(c3ccccc3)C2=O)cc1 (centres undefined)	-0.3	0.741	1.2	0.44	5.6	-15.7
CC(C)(C)c1cc(OC(=O)c2ccccc2F)ccc1O	-24.8	.	0.1	.	0.1	4.2
Cc1ccc2oc(-c3cccc(NC(=S)NC(=O)c4cccs4)c3)nc2c1	-10.3	7.75*	1.2	.	1.5	-6.4
N=C1C(c2nc3ccccc3s2)=C(O)CN1NC(=O)c1c[nH]c2ccccc12	-9.2	-0.303	2.4	-1.19	8.5*	-0.5
COc1ccc(/C=N/NC(=O)c2ccccc2Cl)cc1CSc1nc2ccccc2s1	.	-0.253	1.8	.	3.7	-9.2
O=C(Nc1ccc(-c2cn3c(n2)SCC3)cc1)c1ccco1	-5.1	0.704	-0.2	.	.	11.2
C=C(C)C(=O)Nc1cccc(C2=NOC3(C2)C[C@@H](C(N)=O)N(C(=O)CC(c2ccccc2)c2ccccc2)C3)c1 (some centres undefined)	.	-0.0927	.	.	.	.
CCCCC(c1nnnn1C1CCCC1)N1CCN(C2CCCC2)CC1 (centres undefined)	25.3	.	-1.4	-3.17*	1.9	-8.3
COc1ccc(NC(=O)CSc2nnc(C)n2Cc2ccccc2)cc1	.	-0.494	-1.1	.	-0.5	-14.1
C=CCn1c(COc2ccccc2F)nnc1SCC(=O)c1c[nH]c2ccccc12	-0.4	0.2	0.5	.	4.8	-14.0
COCCCn1c(=S)[nH]c2c(sc3ccccc32)c1=O	-5.2	57.1*	0.6	5.33*	3.8	-14.9
CSc1ccccc1NC(=O)CO/N=C(\C)c1cc2ccccc2o1	-3.2	0.127	1.1	0.361	9.2*	-12.2
N#Cc1cc2c(=O)n3ccccc3nc2n(-c2ccc(Cl)cc2)c1=O	-7.9	1.33	8.6	0.862	2.6	-14.6
COc1ccccc1NS(=O)(=O)c1cc([N+](=O)[O-])ccc1N/N=C/c1c[nH]c2ccccc12	.	-0.0132	-0.9	0.00419	10.1*	-16.9
Cc1ccnc(NS(=O)(=O)c2cccc([N+](=O)[O-])c2)c1	-12.0	-0.00896	1.4	.	.	-19.3
COC(=O)C1=C(C)N(CCc2ccccc2)C(=O)/C1=C\c1ccco1	-4.4	-1.42	-0.3	0.388	11.2*	-4.8
CCNC(=O)NC(=O)COC(=O)CCCSc1nc2ccccc2[nH]1	-4.1	0.259	1.8	.	1.9	-9.7
O=C(COC(=O)/C=C/c1ccccc1Cl)NCCc1ccc(Cl)cc1Cl	-1.0	1.06	1.9	.	8.6*	-12.0
CCCN1CCN(C(=O)c2nn(-c3ccc(OC)cc3)c(=O)c3c2c2ccccc2n3C)CC1	-12.2	-1.4	-0.8	0.863	-0.2	-10.3
O=C(NC(=S)Nc1cccc(Cl)c1N1CCCCC1)c1ccco1	.	6.71*	-0.7	.	9.7*	-4.9
O=C(CSc1nc2ccccc2c(=O)n1Cc1ccco1)NCc1ccccc1	76.4*	3.98*	-0.7	-0.531	.	5.0
Cc1oc(-c2cccc(C(F)(F)F)c2)nc1CN1CCOCC1	-7.3	0.742	0.6	0.513	-0.2	22.2
SMILES	S1P3 antag	KCC2 mod	S1P4 agonist	ROMK mod	RAM inhibit	S1P4 antagonist
c1ccc(-c2nc(CSc3nnc(-c4cccs4)o3)cs2)cc1	19.1	-2.29	1.0	-0.215	9.9*	-13.4
Oc1c(N=Nc2ccccn2)ccc2ccccc12	.	52.6*	0.4	.	1.5	1.9
COc1ccc(-c2cnnn2-c2ccc(NC(=O)c3ccc(S(=O)(=O)N4CCCCC4)cc3)cc2)cc1	8.2	0.389	0.3	0.692	9.8*	-24.8
Cc1ccc2nc(NC(=S)NC(=O)c3cccs3)sc2c1	.	9.24*	-0.4	.	4.9	-26.9
COc1ccc(OC)c(-c2cc(C(=O)Nc3c(C)nn(Cc4ccccc4)c3C)no2)c1	-10.3	.	-0.5	-2.35	4.3	11.9
C=C(C)CNC(=S)NNC(=O)CCn1c2ccc(Cl)cc2c2cc(Cl)ccc21	-9.7	1.48	-0.4	0.746	1.1	-3.4
O=C(c1ccccc1F)N1CCN(c2ccc([N+](=O)[O-])cc2-n2cccc2)CC1	14.1	-0.982	-0.5	0.0143	.	4.6
COc1ccc(S(=O)(=O)NC(CC(=O)NCCc2ccc(OC)c(OC)c2)c2ccco2)cc1 (centres undefined)	94.0*	-0.0911	0.3	.	6.2	-20.0
COc1cc(C(=O)NC(=S)N(CCc2ccccc2)CCc2ccccc2)cc(OC)c1OC	-0.4	73.1*	0.9	3.26*	4.7	-9.7
CNC(=O)NC(=O)COC(=O)c1ccccc1OCc1ccccc1	12.0	0.0651	-0.3	-0.637	2.0	-5.6
Cc1ccc(CS(=O)(=O)CCC(=O)NCCN2CCCCC2C)cc1 (centres undefined)	9.8	.	1.3	0.0831	-1.7	-24.2
O=C(COC(=O)/C=C/c1ccccc1)Nc1cccc(Oc2ccccc2)c1	-2.2	0.37	-0.4	0.0545	8.9*	-32.1
CCN(Cc1ccccc1)S(=O)(=O)c1ccc(C(=O)N2CCN(c3nc4ccccc4s3)CC2)cc1	-2.9	1.15	0.2	-0.213	4.6	-18.8
O=C(/C=C/c1ccccc1[N+](=O)[O-])N1CCN(c2ccccc2F)CC1	1.0	-1.55	1.2	0.534	8.5*	-14.4
O=C(Nn1cnnc1)c1ccccc1CCc1ccccc1	63.7*	-0.479	-0.6	-1.16	2.0	-7.8
Cc1cc(C(=O)CSc2nnc(-c3cccnc3)n2-c2ccccc2F)c(C)n1C	-8.7	-0.589	27.1*	0.308	0.9	-54.1
C/C=C\C=C\C(=O)Nc1cccc(C2=NOC3(C2)C[C@@H](C(N)=O)N(C(=O)C(c2ccccc2)c2ccccc2)C3)c1 (some centres undefined)	.	0.0357	.	.	.	.
COCCNC(=O)C(c1cccc(OC)c1)N(Cc1cccs1)C(=O)Cn1nnc2ccccc21 (centres undefined)	-11.2	-0.619	0.5	.	8.6*	0.7
Cc1ccc(NC(=O)OCc2cc(-c3ccccc3)on2)cc1	-4.7	1.02	1.0	0.881	9.9*	0.7
COC(=O)C1=NN(C(=O)c2ccc(Cl)cc2)C(O)(c2ccccc2)C1 (centres undefined)	.	17.3*	0.2	.	0.0	-4.0
O=S(=O)(c1ccccc1)c1ncc(C(F)(F)F)cc1Cl	-26.7	0.422	0.7	0.00654	9.8*	16.6
CCOc1ccc(C2Oc3nc(SC)nnc3-c3ccccc3N2C(C)=O)cc1OC (centres undefined)	54.7*	-0.269	1.5	.	4.7	-15.6
CCn1c(/N=C/c2ccccc2NS(=O)(=O)c2ccc(C)cc2)nc2ccccc21	-7.7	-1.45	4.6	.	0.4	-16.5
